Screens: PubChem BioAssay, National Center for Advancing Translational Sciences (NCATS)
Sampled rows, rich in hits. Any-hit rate of the full collection: about 7.8%.
HCV inhibitor = blocks hepatitis C virus; Huh7.5.1 HCVcc-Cre infection, luciferase reporter, 44 h; Potency, µM (highest dose often 41.8 µM), inactives show at the top dose activity change, negative = inhibition, usual class: inhibitors; actives 3.4% (n = 340,000); AID 651820; active = well fitted inhibition curve with a large enough effect; inconclusive = small, poorly fitted or top-dose-only effect, or another doubt; inactive = no such curve, though single readings can be large or run the other way; also: potency is read from the fitted curve at half-maximal effect
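Cells seeded at 1,000/well and cultured 4 h, then compounds added followed by HCVcc-Cre virus (~0.5 moi). After 44 h further culture, luciferase substrate was added, plates held 15 min at room temperature, and luminescence read for 15 sec.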
MARV entry inh = Marburg virus entry inhibition; actives 1.8% (n = 300,000); Marburg virus pseudotyped entry inhibition, cell reporter; Potency, µM (series often up to 37.8 µM), without a hit: at the top dose activity change, negative = inhibition, hits mostly inhibitors; calls by dose curve; tested in HEK293 cells; also: potency is read from the fitted curve at half-maximal effect
VACV Venus inh = inhibitors of vaccinia virus (Venus reporter); Potency, µM (series often up to 36.5 µM), for inactives: top-dose activity change, negative = inhibition, most hits filed as inhibitors; Vaccinia virus Venus reporter expression, fluorescence; AID 720580; actives 0.46% (n = 330,000); calls by dose curve; tested in A549 cells; also: potency is read from the fitted curve at half-maximal effect; nearly all actives have a fitted effect of over 30% in size
HCMV inh = human cytomegalovirus inhibition; HFF cells, HCMV-luciferase reporter, 72 h; hits give low values; activity change, negative = inhibition, % at 57.5 µM; actives 4.5% (n = 410,000); in the data active = activity change below about -60%; inconclusive = no clear call, values can overlap the other calls; inactive = above about -39%
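Human foreskin fibroblasts infected with luciferase-reporter HCMV at MOI 1 PFU/cell, compounds at two doses. Luciferase measured 72 h post infection; normalized to buffer-only basal and Salinomycin (10uM) controls.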
VACV mCherry inh = inhibitors of vaccinia virus infection (mCherry reporter signal). Vaccinia virus mCherry reporter infection, fluorescence. Potency, µM (top dose mostly 36.5 µM), for inactives: at the top dose activity change, negative = inhibition, hits mostly inhibitors. actives 0.63% (n = 310,000); calls by dose curve; tested in A549 cells; also: potency is read from the fitted curve at half-maximal effect; nearly all actives have a fitted effect of over 35% in size
LASV entry inh = inhibitors of Lassa virus binding or cell entry | Lassa virus pseudotype entry inhibition, cell reporter | Potency, µM (doses to about 37.9 µM), for inactives: at the top dose activity change, negative = inhibition, actives largely listed as inhibitors | actives 1.2% (n = 300,000) | AID 540256; calls by dose curve; tested in HEK293 cells; also: potency is read from the fitted curve at half-maximal effect; nearly all actives have a fitted effect of over 50% in size
Active calls of the source: *; [ ] = another dose, or the depositor's remark. % is scaled to controls: 0 for no effect and ±100 for the full control effect.

COc1cc([C@@H]2C(C#N)=C(N)Oc3cc(C)n(CCc4ccccc4)c(=O)c32)cc2c1OCO2 was read as MARV entry inh -22.5%.
`Cc1cccc(N2CCN(C(c3ccccc3)c3nnnn3C(C)(C)C)CC2)c1C` (stereo not drawn) gave HCV inhibitor 1.9%, MARV entry inh inconclusive, HCMV inh -39.9 and LASV entry inh 3.26µM*.
O=C(CNC(=O)c1ccccc1)OCC(=O)c1ccccc1 was read as VACV Venus inh -5.4% and VACV mCherry inh 41.0%.
`CC1(Oc2ccccc2)CCN(Cc2ccc(-c3ccccn3)cc2)C1` (stereo not drawn) gave VACV Venus inh 0.6%, HCMV inh -36.6 and VACV mCherry inh 11.8%.
`O=C(CCl)N1CCN(S(=O)(=O)c2ccc3c(c2)CCC3)CC1` gave HCV inhibitor 14.1µM* and HCMV inh -79.9*.
Screening O=C(Nc1ccc2nn(-c3ccccc3)nc2c1)c1ccc(Br)o1 returned HCV inhibitor inconclusive, MARV entry inh inconclusive, VACV Venus inh -4.4%, HCMV inh -64.8*, VACV mCherry inh -10.1% and LASV entry inh inconclusive.
`COc1ccc(NS(=O)(=O)c2cccc(C(=O)NCC(c3ccccc3)N(C)C)c2)cc1` (stereo not drawn) gave HCV inhibitor 0.7%, MARV entry inh 1.9%, VACV Venus inh -12.1%, HCMV inh -12.7, VACV mCherry inh inactive and LASV entry inh 0.9%.
For Cc1nc(NC(=O)CSc2ccc(-c3nc4ccccc4[nH]3)cn2)sc1C the results were HCV inhibitor -4.7%, MARV entry inh inconclusive, VACV Venus inh -6.7%, HCMV inh -29.7, VACV mCherry inh 3.3% and LASV entry inh 21.1%.
`COc1ccc(-c2csc3ncnc(NCCN4CCOCC4)c23)cc1` gave HCV inhibitor inconclusive, MARV entry inh inconclusive, VACV Venus inh inconclusive, HCMV inh -66.3* and LASV entry inh inconclusive.
Cc1ccccc1/C=N/NC(=O)Cc1ccc(Cl)cc1 was read as HCV inhibitor -22.3%, MARV entry inh -2.5%[46.1 µM], VACV Venus inh -14.3%, HCMV inh -13.9, VACV mCherry inh -20.4% and LASV entry inh -2.4%.
Cc1ccc(S(=O)(=O)N[C@@H]2COC(=O)[C@@H](C)COC(=O)C/C=C/[C@H]2C)cc1 was read as MARV entry inh 7.3%[14.2 µM].
Screening CC[C@H]1OC(=O)C[C@@H](O)[C@H](C)[C@@H](O[C@@H]2O[C@H](C)[C@@H](O)[C@H](N(C)C)[C@H]2O)[C@@H](CCN2C[C@H](C)C[C@H](C)C2)C[C@@H](C)C(=O)/C=C/C(C)=C/[C@@H]1CO[C@@H]1O[C@H](C)[C@@H](O)[C@@H](OC)[C@H]1OC returned VACV Venus inh -7.2% and VACV mCherry inh -12.8%.
For COc1cc(/C=N/OCC(=O)Nc2ccc(OC(F)F)cc2)ccc1OCc1ccccc1 the results were HCV inhibitor inconclusive, MARV entry inh 7.08µM*, VACV Venus inh -28.7%, HCMV inh 12.4, VACV mCherry inh -12.4% and LASV entry inh inconclusive.
Screening Cc1ccc(-c2noc(CCC(=O)NCCCN3CCN(c4cccc(Cl)c4)CC3)n2)cc1 returned HCV inhibitor 11.2µM*, MARV entry inh inconclusive, VACV Venus inh inconclusive, HCMV inh -25.8 and LASV entry inh inconclusive.
For COc1ccc(CCN(C)c2ccc(S(=O)(=O)N3CCCC3)cc2[N+](=O)[O-])cc1OC the results were HCV inhibitor inconclusive, MARV entry inh -32.0%, VACV Venus inh -22.6%, HCMV inh inconclusive, VACV mCherry inh -0.5% and LASV entry inh inconclusive.
Screening Cc1ccc(O)c(NC(=O)CCS(=O)(=O)c2nc(-c3cccs3)cc(C(F)(F)F)n2)c1 returned MARV entry inh -23.0%[46.1 µM], VACV Venus inh -7.4%[7.34 µM], HCMV inh -99.8*, VACV mCherry inh -14.3%[7.34 µM] and LASV entry inh inconclusive.
Cn1ccnc1SCc1cn2cc(Br)ccc2n1 was read as HCV inhibitor 6.0%, MARV entry inh 6.31µM*, VACV Venus inh -8.8%, HCMV inh -17.0 and LASV entry inh inconclusive.
Screening Cc1ccc(-c2nn3c(C)nnc3s2)cc1NC(=O)c1ccc(-c2cccc(Cl)c2)o1 returned HCV inhibitor inconclusive, MARV entry inh 9.2µM*, VACV Venus inh -16.0%, HCMV inh inconclusive, VACV mCherry inh -11.4% and LASV entry inh inconclusive.
